For this assay, the target named is Calmodulin-1 (Homo sapiens) (UniProt P0DP23). As to the kind of experiment: CALM1 binders on microarrays, EGTA buffer, profiling panel, biochemical, small-molecule microarray, Cy5-labelled CALM1 (AID 1111).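 Also: labelled calmodulin applied in Tris saline Tween buffer holding calcium plus EGTA and DTT.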 Conditions: Cy5-CALM1 binding fluorescence, higher = more signal.
Compound `CCCCCCCCCCC(O)C1C=CC2C(=O)N(C)C(=O)C2N1N1CCCCC1` (configuration not stated) registered a composite z-score of -0.311.

As to `CCCC[C@@H]1C[C@H]1[C@@H](NC(=O)Cc1ccccc1)c1ccc(Cl)cc1`, the composite z-score was 2.44.

Turning to `CC(C)=CCN(C(=O)C#Cc1ccccc1)[C@H](CO)c1ccccc1`, the composite z-score is -0.557.

For the compound `COc1ccc(NC(=O)O[C@H]2[C@H](OC(=O)Nc3ccc4c(c3)OCO4)[C@H](OC(=O)Nc3ccc4c(c3)OCO4)[C@@H](OC)O[C@@H]2CO)cc1`, the composite z-score came out at 0.888.

As to `CCCC[C@H]1OB(O)C[C@H]2C1=C(C)C[C@H]1C(=O)C=CC(=O)[C@H]12`, the composite z-score is -0.321.

`CO[C@H]1O[C@H](CO)[C@@H](OC(=O)Nc2ccccc2)[C@@H]2OC(=O)[C@H](Cc3ccccc3)C/C=C/C[C@@H](Cc3ccccc3)C(=O)O[C@@H]12` came in with a composite z-score of 1.68.

`C[C@H]1C2[C@H](Cc3ccccc3)NC(=O)[C@]23C(=O)NCC(=O)N2CCC[C@H]2C(=O)NC/C=C\C/C=C/C3[C@@H]2O[C@]12C` (some centres not stated) returned a composite z-score of -0.549.

In turn, `[N-]=[N+]=NCc1ccccc1C[C@]1(C(=O)O)COC(c2ccc(OCCCO)cc2)=N1` showed a composite z-score of 0.0347.

Take `CC(C)CNC(=O)[C@@]1(C)c2ccccc2C(=O)N(Cc2cc(F)cc(C(F)(F)F)c2)[C@H]1c1ccc(CO)cc1`: the composite z-score came to 0.0765.

For `CN(C)CCCNC(=O)[C@@H]1c2ccccc2C(=O)N(C2Cc3ccccc3C2)[C@H]1c1ccc(CO)cc1`, the composite z-score was -0.0693.

With `CCN(CC)c1ccc(N2CC=CC34O[C@@H]5C=CCOC(=O)[C@@H]5[C@H]3C(=O)N(CCO)[C@@H]4C2=O)cc1` (some centres not stated), the composite z-score is -0.97.

`COc1ccccc1CN1C(=O)c2ccccc2[C@@H](C(=O)NCCCN(C)C)[C@@H]1c1ccc(CO)cc1` had a composite z-score of -0.388.

Source of the values: PubChem BioAssay.
